From PubChem BioAssay (NCATS) come the findings set out here.

Results filed as inconclusive are left out. A call without a number means that no potency is given here. Calls of active or inactive are those of the source. Calls follow the shape of the dose curve; as a rule, active = well fitted inhibition curve with a large enough effect; inconclusive = small, poorly fitted or top-dose-only effect; inactive = flat fitted curve, though single readings scatter.

The nature of this assay: P-glycoprotein substrates identified in KB-8-5-11 adenocarcinoma cell line, qHTS therapeutic library screen (AID 1346987). Also: nearly all actives have a fitted effect of over 65% in size. Particulars: KB-8-5-11 (P-gp overexpressing) viability, CellTiter-Glo, 72 h; series mostly up to 44.5 µM. Summed up:
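Steps: plate 500 KB-8-5-11 cells/well in DMEM + 10% FCS (colchicine removed); pin compounds in dose-response; incubate 72 h, 37 degree C, 5% CO2; add CellTiter-Glo, 5 min; read luminescence.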
(In qHTS, concentration-response curves come from the screen itself.)
Turning to `CC1(C)CC[C@]2(C(=O)O)CC[C@]3(C)C(=CCC4[C@@]5(C)C[C@@H](O)[C@H](O)C(C)(C)C5CC[C@]43C)[C@@H]2[C@@H]1O` (some centres not stated), the Potency result was “inactive”. The same measure, in the same setting: under `NS(=O)(=O)NCCNc1nonc1C(=Nc1ccc(F)c(Br)c1)NO` stands “inactive”. On the same count and under the same terms, under `C=C(C(=O)O)C1CCC(C)C2CCC(=O)OC2(C)C1` (configuration not stated) stands “inactive”; under `CC1=C2C(=O)O[C@@H](c3ccoc3)[C@]2(C)CCC1`, “inactive”.

For the molecule `COC(=O)C1C(c2ccc(O)cc2)C(C(=O)OC)C1c1ccc(O)cc1` (configuration not stated), the Potency entry is “inactive”. As to `Cc1cn2c(N)c(Cl)cc(C(=O)NCC3CCN(CC(C)C)CC3)c2n1`, the Potency result is “inactive”. For `C=C[C@H]1[C@H](O[C@@H]2O[C@H](CO)[C@@H](O)[C@H](O)[C@H]2O)OC=C(C(=O)OC)[C@H]1C[C@@H]1N[C@H](C(=O)O)Cc2c1[nH]c1ccccc21`, the Potency entry was “inactive”. The same measure, in the same setting: then `C=C1CC23CC1(O)CCC2C1=CC2OC(=O)C(C)(C2O)C1C3C(=O)O` (configuration not stated), with “inactive”. The same measure, in the same setting: under `CC1=CC(=O)C2C(C)(C)CCCC2(C)C12CCC1(COC(=O)C1)O2` (configuration not stated) stands “inactive”; under `COc1c(C(CC(C)C)OC(C)=O)ccc(Oc2c(O)cc(C)cc2/C=C/C(C)=O)c1C(=O)O` (configuration not stated), “inactive”. Take `CC1OC(O[C@H]2[C@@H](O)C[C@@]3(C)C([C@H](O)C[C@]4(C)C3CC=C3C5CC(C)(C)CC[C@]5(C(=O)OC5OC(CO)C(O)C(O)C5OC5OCC(OC6OCC(OC7OCC(O)C(O)C7O)C(O)C6O)C(OC6OCC(O)(CO)C6O)C5O)CC[C@]34C)[C@]2(C)CO)C(O)C(O)C1O` (some centres not stated): the activity change, negative = cytotoxicity is 1.18% [at 9.29 µM] (inactive).

Consider `NCc1ccc(OCCCc2sc(-c3ccc4c(c3)/C(=N/Nc3nc5ccccc5s3)CCC4)nc2C(=O)O)cc1`, for which the Potency entry was “inactive”. With `C=C(C)C(=O)O[C@H]1C[C@@](C)(OC(C)=O)[C@@]2(O)CC[C@@](C)(O)[C@H](OC(C)=O)[C@@]23OC(=O)C(COC)=C13`, the Potency entry is “inactive”. `CN1C(=O)c2ccccc2NC(=O)[C@]12O[C@@H]2c1cccc(O)c1`: the Potency result was “inactive”.

`CC(C)C(=O)c1cn(CC(=O)COc2ccc(Oc3ccccc3)cc2)c2ccc(C(=O)O)cc12`: the Potency result was “inactive”.

`CCOC(=O)c1c(C)nn(-c2cccc([N+](=O)[O-])c2)c1C`: the Potency entry was “inactive”. For `CC1CCC2C(C(=O)O)=CC3CC(C)(C)CC132` (configuration not stated), the Potency result is “inactive”. Same read-out and setting: then `C=CCc1ccc(O[C@@H]2O[C@H](CO[C@@H]3O[C@@H](C)[C@H](O)[C@@H](O)[C@H]3O)[C@@H](O)[C@H](O)[C@H]2O)cc1`, with “inactive”.

As to `C/C1=C\C[C@H](O[C@@H]2O[C@H](CO)[C@@H](O)[C@H](O)[C@H]2O)/C(C)=C/[C@H]2OC(=O)[C@H](C)[C@@H]2CC1`, the Potency entry is “inactive”. On the same count and under the same terms, under `C/C=C1\[C@H](O[C@@H]2O[C@H](CO)[C@@H](O)[C@H](O)[C@H]2O)OC=C(C(=O)OC)[C@H]1CC(=O)OC` stands “inactive”; under `Cc1nn(C)c2c1C(c1ccc(C(F)(F)F)cc1)C(C#N)=C(N)O2` (configuration not stated), “inactive”.

Consider `CC(C)C1=CC2=CCC3[C@](C)(CCC[C@@]3(C)C(=O)O)C2CC1=O` (some centres not stated), for which the Potency entry is “inactive”. As for `CC1(C)CC2C3=CCC4C5(C)CCC(OC6OC(C(=O)O)C(O)C(O)C6OC6OC(CO)C(O)C(O)C6OC6OC(CO)C(O)C(O)C6O)C(C)(CO)C5CCC4(C)C3(C)CCC2(C)C(OC2OCC(O)C(OC3OC(CO)C(O)C(O)C3O)C2O)C1O` (configuration not stated), the activity change, negative = cytotoxicity was 1.76% [at 9.29 µM] (inactive). In the case of `CCOC(=O)[C@H](CCc1ccccc1)CC1(C(=O)N[C@H]2CCc3ccccc3N(CC(=O)O)C2=O)CCCC1`, the Potency entry was “inactive”.

On to `C/C=C(\C)C(=O)O[C@H]1[C@@H](O[C@]2(COC(=O)CC(C)C)O[C@H](COC(=O)C(C)C)[C@@H](OC(C)=O)[C@@H]2O)O[C@H](COC(C)=O)[C@@H](O)[C@@H]1O`, for which the Potency entry was “inactive”. For the molecule `COc1cc(C2OCC3C(c4ccc(OC5OC(CO)C(O)C(O)C5O)c(OC)c4)OCC23)ccc1O` (configuration not stated), the Potency result is “inactive”. Turning to `C[C@@H]1C/C=C/C=C\C=C\C=C\[C@H](O[C@@H]2O[C@H](C)[C@@H](O)[C@H](N)[C@@H]2O)C[C@@H]2O[C@](O)(C[C@@H](O)C[C@H]3O[C@@H]3/C=C/C(=O)O1)C[C@H](O)[C@H]2C(=O)O`, the Potency result was “inactive”.
